# Source: PubChem BioAssay (National Center for Advancing Translational Sciences (NCATS))
# ClpP mod = qHTS Assay for Activators of ClpP. purified B. subtilis ClpP, FRET peptide cleavage, 20 min. ATP-dependent Clp protease proteolytic subunit (Bacillus subtilis (strain 168)), P80244. 340,000 compounds, 1.9% hits. Potency, µM (highest dose often 57.5 µM); active = well fitted falling curve with a large enough effect; inconclusive = small, poorly fitted or top-dose-only effect; inactive = no such curve, though single readings can be large or run the other way; also: the source files actives as falling curves though it sought activators and does not explain the sign; nearly all actives have a fitted effect of over 65% in size
# Target sequence (P80244 whole entry, looked up): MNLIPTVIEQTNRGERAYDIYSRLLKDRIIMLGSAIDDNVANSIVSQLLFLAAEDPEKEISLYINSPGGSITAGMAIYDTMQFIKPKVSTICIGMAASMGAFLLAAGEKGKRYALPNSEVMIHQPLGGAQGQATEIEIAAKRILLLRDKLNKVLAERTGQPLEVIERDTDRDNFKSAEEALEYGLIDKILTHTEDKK
#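 Purified B. subtilis ClpP, 10 microg/mL final in Tris/HCl pH8 with KCl, BSA, glycerol and Tween-20, cleaved an Abz/nitrotyrosine-quenched decapeptide. Fluorescence (ex 320, em 430) was read at 0 and 20 min at room temperature. Delta was normalized to 5.8 microM ADEP and DMSO/no-enzyme controls.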
# VP16 counter = counter-screen for ROR gamma inhibitors: Gal4-VP16 reporter; Drosophila S2 Gal4-VP16 UAS-luciferase, luminescence, 20 h; Potency, µM (highest dose often 53.6 µM), actives largely listed as inhibitors; 310,000 compounds, 3.5% hits;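 also: Gal4-VP16 expression switched on by copper sulfate through the metallothionein promoter; nearly all actives have a fitted effect of over 50% in size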
# Sfp inh = inhibitors of Bacillus subtilis Sfp phosphopantetheinyl transferase | Q9F4F7 | Biochemical Sfp PPTase activity, qHTS | Potency, µM, usual class: inhibitors | 310,000 compounds, 3.5% hits;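 also: the enzyme is Sfp with the accession as filed and its product quenches rhodamine fluorescence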
#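 Fluorescence-quenching assay: 15 nM Sfp-PPTase preincubated 15 min at room temperature with compound, then 5 uM rhodamine-CoA and 12.5 uM BHQ-2-labelled YbbR peptide added. Fluorescence (ex 525/em 598 nm) read at start and after 30 min; difference gives rate.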
# Epigenetic reg = derepresses silenced GFP reporter in murine cells. murine LDR cells, GFP reporter derepression, 30 h. Potency, µM (titrated, usually from 53.9 µM), hits mostly activators. 280,000 compounds, 0.2% hits. AID 1865; also: nearly all actives have a fitted effect of over 60% in size
#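 Murine LDR cells carrying a silenced, genomically integrated CMV-driven GFP reporter were exposed to compound for 30 hours at 37 C. After PBS washes, GFP-positive cells (20–120 um objects) were counted by laser-scanning microplate cytometry.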
# PINK1 expr mod = changes PINK1 expression. AID 624263. 410,000 compounds, 0.2% hits. Potency, µM (top dose mostly 76.6 µM), most hits filed as activators. PINK1 immunofluorescence, high-content cytometry, 24 h; active = well fitted activation curve with a large enough effect; inconclusive = small, poorly fitted or top-dose-only effect; cell line not stated here; also: nearly all actives have a fitted effect of over 65% in size
#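 Decision-based qHTS: stable cells, 24 h exposure to five compound concentrations, CCCP as control. Fixed cells stained for PINK1 plus nuclear, mitochondrial and cell markers, cytometer read.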
# RORg inh = inhibitors of mouse ROR gamma transcriptional activity; Drosophila S2 Gal4-RORgamma UAS-luciferase reporter, 20 h; Potency, µM (series often up to 53.6 µM), most hits filed as inhibitors; 310,000 compounds, 5.4% hits; also: nearly all actives have a fitted effect of over 60% in size
#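 ROR gamma transcriptional activity was tracked as Gal4-UAS luciferase output in stably transfected Drosophila Schneider cells, with compound added 1 hr before 700 uM copper sulfate induction and a 20 hr ambient-temperature incubation.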
# A number is an active result; 0 = inactive; ? = inconclusive; - = not tested or not shown; ! = a repeat was not active; [ ] = dose if it differs, or a comment. This is a sample that favours compounds with a hit; in the whole collection about 8.1% have one here. Unless noted, calls follow the shape of the dose curve; as a rule, active = well fitted curve in the direction sought with a large enough effect; inconclusive = small, poorly fitted or top-dose-only effect, or another doubt; inactive = no such curve, though single readings can be large; an effect the other way counts as inactive or inconclusive.
SMILES,ClpP mod,VP16 counter,Sfp inh,Epigenetic reg,PINK1 expr mod,RORg inh
CCOc1ccccc1N(CC(=O)Nc1ccc(OC)c(Cl)c1)S(=O)(=O)c1ccccc1,0,-,-,0,0,-
CCOc1cc(/C=N/NC(=S)Nc2ccccc2C(F)(F)F)ccc1OCC(=O)N1CCOCC1,0,1.4µM,0,0,0,1.4µM
N#Cc1ccc(NCCNCC(=O)N2N=CCC2C#N)nc1 (stereo not drawn),-,0,0,-,-,0
CCOc1nc(NC(=O)NS(=O)(=O)c2cccc(Cl)c2)nc(-c2ccccc2)n1,28.2µM,0,0,0,0,0
CCOc1ccc(-c2cn3c(n2)sc2cc(C(=O)NCCC4=CCCCC4)ccc23)cc1,0,-,-,0,0,-
Cc1nc(N2CCN(C(=O)c3ccco3)CC2)c(C#N)c2c1CCCC2,-,?,0,-,0,0
COc1ccccc1N1CCN(C(=O)c2ccc([N+](=O)[O-])s2)CC1,?,0,0,0,0,7.9µM
OC1(c2cccnc2)CCN(Cc2ccc3c(c2)CN(Cc2cc4ccccc4s2)CCO3)CC1,-,-,-,-,0,-
COc1ccc2[nH]c(=O)c(CN(Cc3cccs3)Cc3nnnn3C(C)(C)C)cc2c1,32µM,0[0.365 µM],0,0,0,0
COC1C(O)C(CO)OC1n1c(Br)nc2c(=O)[nH]c(N)nc21 (stereo not drawn),-,0,0,0,0,0
CCOC(=O)c1ccc(NC(=O)Nc2ncc(Cl)cc2Cl)cc1,-,0,0,0,-,0
CCCCCCC(=O)N1CCC(c2nc3c(nnn3Cc3ccccc3Cl)c(=O)[nH]2)CC1,0,16µM,?,0,0,7.1µM
Cc1cccc(C(=O)NC(=O)Nc2ccc(-c3cc(C(F)(F)F)nn3-c3ccccc3)cc2)c1,0,-,-,0,0,-
Cc1ccccc1NC(=O)CCC(=O)N/N=C/c1cc([N+](=O)[O-])ccc1O,0,?,0,0,0,4µM
COc1cc(Nc2cc(C)nc3nc(C)nn23)cc(OC)c1OC,0,13µM,0,0,0,0
COc1ccccc1CNc1ncncc1-c1ccccc1OC,-,16µM,0,-,0,?
CCc1nnc(SCC(=O)Nc2nccs2)n1CC,0,0,0,-,0,0
CCOc1ccccc1NC(=O)NC(CC)c1c(-n2cccc2)sc2c1CCN(C)C2 (stereo not drawn),0,-,-,0,0,-
C/C(CC1CC(C)OC1=O)=N\NC(N)=S (stereo not drawn),0,?,25µM,0,0,8.9µM
Cc1ccc(S(=O)(=O)c2c(N)n(NC(=O)c3ccccc3C)c3nc4ccccc4nc23)cc1,32µM,0,0,0,0,0
COc1ccc(/C=C/C(=O)NCc2cn(C)nc2C)cc1COc1ccc(Cl)cc1Br,14µM,?,0,0,?,?
CCCOc1ccc2oc(=O)c3c(c2c1)CCCN3C(=O)CN1CCc2ccccc2C1,18µM,0,0,0,0,0[10 µM]
Fc1ccc(CCNc2ncnc3[nH]ncc23)cc1,0,-,-,-,0,-
COC(=O)C1=C(C(=O)OC)[C@@H]2N(Cc3ccccc3)c3ccccc3[C@@]23C[C@@H](C(=O)OC)N(C(=O)NCc2ccccc2)C3=C1,-,0,0,0,-,0
c1ccc(Cc2nnc3n2CCN(Cc2cnc(-c4ccccc4)s2)CC3)cc1,-,-,-,-,0,-
SMILES,ClpP mod,VP16 counter,Sfp inh,Epigenetic reg,PINK1 expr mod,RORg inh
Cc1cccc(NCc2nc3ccccc3n2CCOc2ccccc2C)c1,0,-,-,0,0,-
O=C(NC(=S)Nc1ccccn1)c1ccc([N+](=O)[O-])cc1,0,11.2µM,0,0,0,5.01µM
Cc1nc(OCC(C)C)c2sc3nc4c(cc3c2n1)COC(C)(C)C4,-,0,0,0,0,0
O=C(NCC1CCCO1)C(c1cccs1)N(Cc1ccccc1Cl)C(=O)c1ccc(-c2ccccc2)[nH]1 (stereo not drawn),32µM,0,0,0,0,0
Cc1cccc(C2NC(=O)c3ccccc3N2)c1 (stereo not drawn),28.2µM,-,-,-,?,-
CCCn1c2ccccc2c2cnn(CC(=O)Nc3cccc(C(=O)OCC)c3)c(=O)c21,0,-,-,0,0,-
Cc1ccc(NS(=O)(=O)c2cc([N+](=O)[O-])ccc2N/N=C/c2sc(N3CCOCC3)nc2-c2ccccc2)c(C)c1,0,0,0,32µM,0,0
COc1ccc(-c2cc3ccccc3n2CC(O)CN2CCCCC2)cc1 (stereo not drawn),0,0,0,0,0,0
CCCCn1c(SCC(=O)/C(C#N)=C(\C)N)nc2ccccc2c1=O,0,?,0,0,0,?
O=C(Nc1cccc(-c2cccc(Cl)c2)c1)C1CCN(Cc2ccccn2)CC1,0,?,0,-,0,20µM
COc1cc(C2NC(=O)C(C#N)=C(Nc3cccc(C)c3)S2)ccc1O (stereo not drawn),0,?,20µM,0,0,0
